High-throughput results deposited in PubChem BioAssay by National Center for Advancing Translational Sciences (NCATS).
The list is not random: actives were taken first. Their share in the collection is about 9%.
ALDH1A1 block = qHTS Assay for Inhibitors of Aldehyde Dehydrogenase 1 (ALDH1A1); Aldehyde dehydrogenase 1A1 (Homo sapiens), P00352; 220,000 tested, 7.3% active; AID 1030, 2008; Purified ALDH1A1, NADH fluorescence, propionaldehyde substrate; Potency, µM (highest dose often 75.3 µM), most hits filed as inhibitors; active means well fitted inhibition curve with a large enough effect, not every such curve was filed as active; inconclusive means small, poorly fitted or top-dose-only effect, or another doubt; inactive means no such curve, though single readings can be large or run the other way
Target sequence (P00352 whole entry, looked up): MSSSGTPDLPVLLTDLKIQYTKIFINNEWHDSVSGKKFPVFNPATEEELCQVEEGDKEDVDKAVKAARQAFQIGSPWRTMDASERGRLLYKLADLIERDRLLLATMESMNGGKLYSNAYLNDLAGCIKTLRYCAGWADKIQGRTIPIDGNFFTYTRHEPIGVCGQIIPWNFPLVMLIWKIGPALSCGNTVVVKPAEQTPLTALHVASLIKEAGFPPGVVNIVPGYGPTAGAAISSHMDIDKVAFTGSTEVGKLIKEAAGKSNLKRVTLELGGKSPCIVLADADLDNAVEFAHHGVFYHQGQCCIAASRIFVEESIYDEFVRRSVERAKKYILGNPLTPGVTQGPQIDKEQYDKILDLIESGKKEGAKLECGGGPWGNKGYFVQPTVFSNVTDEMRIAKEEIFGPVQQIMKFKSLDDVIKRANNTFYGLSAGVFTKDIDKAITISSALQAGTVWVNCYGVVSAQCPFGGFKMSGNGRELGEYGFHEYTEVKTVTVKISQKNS
IMPase Li inh = qHTS Assay for Identifying the Cell-Membrane Permeable IMPase Inhibitors: Potentiation with Lithium; CHO-M1 cells, IP1 TR-FRET (IP-One), carbachol + lithium; Potency, µM (highest dose often 59.4 µM), actives largely listed as inhibitors; 210,000 tested, 0.35% active;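 further: IP1 builds up when IMPase is blocked and the TR-FRET signal falls; nearly all actives have a fitted effect of over 50% in size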
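IP1 accumulation measured by competitive TR-FRET in lysed CHO-M1 cells after 30 min compound exposure at 37C, with a small lithium addition to potentiate weak responses. Hill-equation AC50 from ratio and donor-channel data.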
HPGD block = qHTS Assay for Inhibitors of HPGD (15-Hydroxyprostaglandin Dehydrogenase) | purified HPGD, NADH fluorescence kinetic, PGE2 substrate | 15-hydroxyprostaglandin dehydrogenase [NAD(+)] (Homo sapiens), P15428 | Potency, µM, hits mostly inhibitors | 150,000 tested, 4.3% active; active means well fitted inhibition curve with a large enough effect, not every such curve was filed as active; inconclusive means small, poorly fitted or top-dose-only effect, or another doubt; inactive means no such curve, though single readings can be large or run the other way
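20 nM HPGD preincubated 15 min at room temperature with compound in 50 mM Tris-HCl pH 8, 0.01% Tween 20. Started with 1 mM NAD+ and 30 uM prostaglandin E2; NADH fluorescence (360/450 nm) read 5 times over 30-s intervals, last minus first.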
Lamin A splicing = qHTS Assay for Modulators of Lamin A Splicing; HeLa LMNA splicing GFP/RFP minigene ratio, 48 h; Potency, µM (highest dose often 46.1 µM), actives largely listed as inhibitors; 200,000 tested, 0.01% active; AID 1487, 2009; active means well fitted inhibition curve with a large enough effect in the signal ratio, with a control signal flat, not every such curve was filed as active; inconclusive means small, poorly fitted or top-dose-only effect, or effect the other way, or a change in a side signal; the % refers to the signal ratio
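S3 HeLa cells stably expressing lamin A-EGFP splicing minigene plus DsRed2, 600 cells/well, 48 h compound exposure at 37C. Laser-scanning cytometry; analysed as GFP (500-530 nm)/RFP (575-640 nm) total intensity ratio; 0.5% DMSO vehicle.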
Luc counter = Counterscreen for Luciferase (Kinase-Glo TM) Inhibition | Luciferin 4-monooxygenase (Photuris pensylvanica), Q27757 | 200,000 tested, 0.28% active | Kinase-Glo luciferase, ATP luminescence, 8 min | Potency, µM (series often up to 38.3 µM), usual class: inhibitors | AID 1379, 2008; further: nearly all actives have a fitted effect of over 60% in size
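Kinase-Glo luciferase light output from ATP and luciferin was measured with 10 uM ATP, within the enzyme's linear range. Buffer: 50 mM imidazole pH 7.2, 50 mM KCl, 7 mM MgCl2, 0.01% Tween 20, 0.05% BSA; luminescence read after 8 min at ambient temperature.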
Large screens that a line does not name were inactive. Unless noted, the call rests on the fitted dose curve; in most records, active means well fitted curve in the direction sought with a large enough effect; inconclusive means small, poorly fitted or top-dose-only effect, or another doubt; inactive means no such curve, though single readings can be large; an effect the other way counts as inactive or inconclusive.

O=C(CNCc1cccs1)Nc1ccc(N2CCCCCC2)cc1	ALDH1A1 block 22µM, Lamin A splicing inconclusive (no result: HPGD block)
O=C(N/N=C/C=C/c1ccccc1[N+](=O)[O-])c1cc(-c2ccccc2)n[nH]1	ALDH1A1 block inconclusive, HPGD block 25µM, Lamin A splicing inconclusive
COCCNC(=O)c1ccc(CS(=O)(=O)c2ccc(C)cc2)o1	none
CC(C)(C)Nc1nc(OCC#N)nc(N2CCCCC2)n1	ALDH1A1 block 18µM (no result: HPGD block, Lamin A splicing)
CCN(CC)c1nn2c(=O)c(C(=O)NCc3ccc(F)cc3)cnc2s1	none (no result: ALDH1A1 block, IMPase Li inh, HPGD block, Luc counter)
CN=CC1=C(O)CC(C)(C)CC1=O	none
CCCN(CCC)CCCn1c(=O)[nH]c2ccccc21	none (no result: HPGD block, Lamin A splicing)
Cc1ccccc1OCc1nnc(SCc2cc(=O)[nH]c3ccccc23)n1-c1ccccc1	none
Cc1cc2cc(C(c3nnnn3CC3CCCO3)N3CCCc4ccccc43)c(=O)[nH]c2cc1C (centres undefined)	ALDH1A1 block 2.5µM, HPGD block inconclusive
Cc1onc(-c2ccccc2)c1C(=O)N/N=C/c1cccc(O)c1	HPGD block 28µM, Lamin A splicing inconclusive
O=C1c2ccccc2S(=O)(=O)N1CC1CC(c2ccc(Cl)cc2)=NO1 (centres undefined)	ALDH1A1 block 5.6µM, HPGD block 18µM, Lamin A splicing inconclusive
S=c1[nH]ncn1NCc1ccc(Cl)cc1Cl	ALDH1A1 block 1.4µM (no result: HPGD block, Lamin A splicing)
CN(C)c1ccc(/C=N/c2cc(-c3ccccc3)nn2-c2ccccc2)cc1	ALDH1A1 block 7.9µM
O=C(CCl)N(C/C=C/c1ccccc1)c1ccc2c(c1)OCCO2	ALDH1A1 block 0.79µM, Lamin A splicing inconclusive (no result: HPGD block)
O=C(NCCSCc1c(F)cccc1Cl)c1ccco1	ALDH1A1 block 15.8µM, HPGD block 5.01µM
COc1ccc(-c2coc3cc(OC)cc(O)c3c2=O)cc1	Lamin A splicing inconclusive
COc1ccc(/C=N/NC(=S)Nc2cccc(C(=O)O)c2)cc1OC	none
O=C(COc1ccc(Cl)cc1)OCc1cc(=O)n2nc(C3CC3)sc2n1	none (no result: ALDH1A1 block, IMPase Li inh, HPGD block, Luc counter)
CCNC(=O)c1cc2ccccc2o1	none
Cc1ccccc1CSc1nnc(C)c(=O)[nH]1	ALDH1A1 block inconclusive, HPGD block inconclusive
Cc1cccc(C(=O)Nc2sc(C)c(-c3ccccc3)c2C#N)c1	ALDH1A1 block inconclusive, HPGD block inconclusive, Lamin A splicing inconclusive
O=C(O)CCCNc1ccc(S(=O)(=O)N2CCCCC2)cc1	none (no result: HPGD block)
COc1cc2nc(CN(C)Cc3ccc(C(C)(C)C)cc3)[nH]c(=O)c2cc1OC	Lamin A splicing inconclusive, Luc counter inconclusive (no result: HPGD block)
O=C(c1ccc(Oc2ccc([N+](=O)[O-])cc2Cl)cc1)N1CCCC1	ALDH1A1 block 22µM (no result: HPGD block, Lamin A splicing)
Cc1ccc2c(c1)cc(C(=O)NCc1ccccc1C)n2C	none (no result: ALDH1A1 block, IMPase Li inh, HPGD block, Luc counter)
O=c1[nH][nH]c(C(F)(F)F)c1/C=N/N1CCOCC1	ALDH1A1 block inconclusive, Lamin A splicing inconclusive (no result: HPGD block)
CNS(=O)(=O)c1c(C)cc(C)c(N(C)S(=O)(=O)c2ccccc2)c1C	none (no result: HPGD block)
CC(C)OC(=S)N/C(=N\S(=O)(=O)c1ccccc1)c1ccccc1	ALDH1A1 block 11µM, HPGD block inconclusive
Cc1ccnc(Sc2ccc([N+](=O)[O-])cc2[N+](=O)[O-])n1	ALDH1A1 block inconclusive, Lamin A splicing inconclusive
Cc1nnc2c3ccccc3c(-c3cccs3)nn12	Lamin A splicing 7.9µM (no result: HPGD block)
CCCOc1ccc(CNC(=O)Cn2c(=O)oc3ccccc32)cc1	Lamin A splicing inconclusive
CC1(c2ccc(Cl)cc2)NC(=O)CS1 (centres undefined)	none (no result: HPGD block, Lamin A splicing)
CCOC(=O)c1c(CC(C)C)csc1NC(=O)CCl	ALDH1A1 block 8.9µM
CC(C)Cn1c(-c2csc3c2CCCC3)n[nH]c1=S	ALDH1A1 block 35µM, HPGD block 28µM
O=C(CNC(=O)c1ccco1)OCc1cccc(Cl)c1	none
COc1ccc(S(=O)(=O)N(C)c2ccc(C(=O)N3CCOCC3)cc2)cc1	ALDH1A1 block inconclusive, HPGD block 6.3µM
